Screening results: PubChem, SRMLSC
DPM-DC inhibit: blocks S. pneumoniae diphosphomevalonate decarboxylase. purified DPM-DC, PK/LDH coupled NADH fluorescence. calls only at 10 µM. hit rate 0.49% among 65,000. AID 556;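 active = the 320 compounds with the highest percent inhibition in the single-dose primary screen, excluding strongly autofluorescent ones, cut at about 32% in these data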;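 note: kinetic rate of NADH fluorescence loss reporting ADP formed by the decarboxylase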
PMK inhibit: S. pneumoniae PMK inhibition; purified PMK, PK/LDH-coupled NADH absorbance 340 nm; inhibition, % at 10 µM; hit rate 0.49% among 65,000;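 active = top-ranked compounds by inhibition in the single 10 µM screen, taking a fixed number of the strongest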
MK inhibit: inhibitors of Streptococcus pneumoniae mevalonate kinase; purified MK, PK/LDH-coupled NADH absorbance 340 nm; inhibition, % at 10 µM; hit rate 0.48% among 65,000;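 active = ranked among the strongest by inhibition in the single 10 µM screen, a fixed top-ranked set picked for dose follow-up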
Autofluor 339: intrinsic fluorescence of library compounds, ex339/em460 – biochemical, MLSMR library, data from DPM-DC assay, artefact control, profiling panel; fluorescence fold increase at 10 µM; hit rate 5.5% among 65,000; compound autofluorescence, ex339/em460 nm, NADH buffer; hits give high values; 1 = no-compound wells, NADH background;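 active = at 10 µM, mean starting fluorescence two-fold or more over control wells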;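 note: signal is the first read of a kinetic run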
Abs 340nm: compound absorbs light at 340 nm; compound absorbance at 340 nm, fold over control; fold change at 10 µM; 65,000 tested, under 10 active; AID 708;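 active = at 10 µM dose, initial 340 nm absorbance at least 2 fold that of control wells; inactive = change under 2 fold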;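 note: initial absorbance extrapolated from kinetic A340 decline of NADH oxidation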
NADH enzymes: inhibitors of enzymes used to reach an NAD/NADH endpoint. coupled PK/LDH NADH assays, four targets. IC50, µM (titrated, usually from 10 µM). hit rate 0.02% among 65,000;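 active = single-dose screening hits from any of four coupled enzyme assays that gave an IC50 when retested across doses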;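 note: the DPM-DC format reads NADH fluorescence rather than 340 nm absorbance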
A number is an active result; n = inactive; x = no result given; + = active, no number. Rows were chosen to be rich in hits. Some 6.5% of all compounds tested hit in one or more screens of this group.

SMILES	DPM-DC inhibit	PMK inhibit	MK inhibit	Autofluor 339	Abs 340nm	NADH enzymes
CCC(=O)Nc1cc2nn(-c3ccc(OC)cc3)nc2cc1C	x	n	n	3.77	n	n
N#Cc1c2c(c(NCCCN3CCOCC3)n3c1nc1ccccc13)CCC2	n	n	n	3	n	n
COc1ccc(C(=O)Nc2cccc3c2C(=O)NC3=O)cc1S(=O)(=O)N1CCOCC1	n	25.0	n	n	n	n
Cc1cc(=O)oc2cc(OCC(=O)N3c4ccccc4CC3C)ccc12 (stereo not drawn)	n	n	n	n	n	n
CCOc1ccccc1CNc1nc2nc3c(c(=O)n2[nH]1)CCC3	n	n	n	n	n	n
Cc1cc2oc(=O)c3c(c2cc1OCc1nn[nH]n1)CCCC3	x	n	n	3.3	n	n
COc1ccc(-c2cc(C(F)(F)F)nc(S(=O)(=O)CCC(=O)N3CCOCC3)n2)cc1	n	n	n	2.8	n	n
O=C(c1ccc(CS(=O)(=O)c2ccc(Br)cc2)o1)N1CCCCCC1	n	n	n	n	n	n
COCCCn1c(=NC(=O)c2ccc3c(c2)OCO3)c(C#N)cc2c(=O)n3cccc(C)c3nc21	n	n	n	n	n	n
Cc1nc2cc(NC(=O)N3CC4(C)CC3CC(C)(C)C4)ccc2n1C (stereo not drawn)	n	n	n	n	n	n
N#CCc1ccc(NS(=O)(=O)c2ccc(N3CCCC3=O)cc2)cc1	n	n	n	n	n	n
CN(C)C(=O)CSc1cccc2cccnc12	x	n	n	3.9	n	n
COc1cc(-c2cc3nc(C)c(C)c(=O)n3[nH]2)cc(OC)c1OC	n	n	n	2	n	n
CC(=O)N1CCc2cc(NC(=O)c3ccc(C)cc3)ccc21	n	n	n	n	n	n
CN(C)c1ccc(-c2nn3c(-c4ccccc4Cl)nnc3s2)cc1	x	n	n	3.3	n	n
CCOC(=O)c1cnn2c(C(F)F)cc(C3CC3)nc12	n	n	n	n	n	n
COc1ccc(C(=O)/C=C/Nc2c(C)n(C)n(-c3ccccc3)c2=O)cc1OC	n	n	n	n	n	n
NC(=O)c1nsc(C(=O)N(CC(=O)NCc2ccc3c(c2)OCO3)C2CCCC2)c1N	n	x	n	2.1	n	n
O=C(CN1C(=O)c2cccc3cccc1c23)N1CCN(c2ccccc2)CC1	n	n	n	n	n	n
NC(=O)CCN(Cc1ccccc1)S(=O)(=O)c1ccccc1	n	28	n	n	n	n
Cc1cc(SCC(=O)Nc2c(C)n(C)n(-c3ccccc3)c2=O)n2c(nc3ccccc32)c1C#N	n	n	n	n	n	n
Cc1cc(Nc2ccc3ccccc3c2)n2ncnc2n1	n	n	n	n	n	n
CC(=O)Nc1nc2ccc(-c3nc4ccccc4o3)cc2s1	x	n	n	2.23	n	n
O=c1c2cc(Cl)ccc2[nH]c(=S)n1Cc1ccco1	n	n	n	n	n	n
Cc1ccc(CN2CCN(C(=O)C3CCC3)CC2)cc1	n	+	n	n	n	n
SMILES	DPM-DC inhibit	PMK inhibit	MK inhibit	Autofluor 339	Abs 340nm	NADH enzymes
COc1cc(C)c(S(=O)(=O)n2ccc(C)n2)cc1C	n	n	n	n	n	n
Cn1c(/N=C/c2c[nH]c3ccccc23)nc2ccccc21	n	n	n	n	n	n
CCOC(=O)c1c(C)[nH]c(C(=O)CSc2nnc(CC(C)c3ccccc3)o2)c1C (stereo not drawn)	n	n	n	n	n	n
Cc1occc1-c1nnc(SCC(=O)N2CCOCC2)n1Cc1ccco1	n	27	n	n	n	n
CCOc1cc(-c2cc(-c3ccc(N)cc3)nc(N)c2C#N)ccc1O	x	n	n	3.6	n	n
COc1ccc(C2=NCC(CSc3nnnn3C)S2)cc1 (stereo not drawn)	n	n	n	n	n	n
O=C(C1CCN(Cc2ccc(OCc3ccccc3)cc2)CC1)N1CCCC1	n	34.0	59.0	n	n	n
CC(C)Cc1nnc(NC(=O)CCC(=O)N2CCOCC2)s1	n	n	n	n	n	n
COc1cc(OC)c(C2C3=C(CCCC3=O)Nc3nc4ccccc4n32)cc1OC (stereo not drawn)	n	n	n	n	n	n
CCCN(CCC)CCCNC(=O)c1cc2cc3ccc(OC)cc3nc2o1	x	n	n	5.1	n	n
Cc1nc2c(c(=O)n1Cc1ccccc1Cl)c1nc3ccccc3nc1n2Cc1ccco1	n	n	n	2.3	n	n
CCOC(=O)c1cc2c(=O)n3ccccc3nc2n(CC(C)C)c1=NC(=O)c1ccco1	x	n	n	2.47	n	n
Cc1ccc(S(=O)(=O)N2CCC(C(=O)Nc3ccccc3N3CCCCC3)CC2)cc1	n	n	n	n	n	n
CCC(C)NC(=O)C1CCN(c2nc(C)cc(C)n2)CC1 (stereo not drawn)	n	n	n	n	n	n
CC(C)c1cc(NCCCN2CCOCC2)n2c(nc3ccccc32)c1C#N	x	n	n	2.3	n	n
COc1ccc(-c2cn3c(C)c(C(=O)N4CCN(c5ccc(OC)cc5)CC4)sc3n2)cc1	n	n	n	n	n	n
COCCn1c(SCC(=O)c2ccc3c(c2)OCCO3)nnc1-c1ccoc1C	n	n	n	n	n	n
N#Cc1nc(-c2ccc(F)cc2)oc1NCc1ccccc1	x	n	n	2.2	n	n
CN1CCN(S(=O)(=O)c2cccc(S(=O)(=O)c3ccc(Cl)c(Cl)c3)c2)CC1	n	25	n	n	n	n
O=C(Nc1cc(Cl)ccc1O)c1cc2n(n1)C(C(F)(F)F)CC(c1ccc3c(c1)OCO3)N2 (stereo not drawn)	n	n	n	n	n	n
CCN1CC=C2C(C#N)=C(N)C(C#N)(C#N)C(CCc3ccccc3)C2C1 (stereo not drawn)	x	n	n	5.1	n	n
Cc1ccc(NCc2nnc(SCC(=O)N3CCc4ccccc43)n2C)cc1	n	n	n	n	n	n
COc1ccc(C2C(C#N)=C(N)Oc3n[nH]c(C)c32)cc1Cn1nnc2ccccc21 (stereo not drawn)	n	n	n	n	n	n
CCOC(=O)c1c(-c2ccc(C)s2)csc1NC(=O)c1ccco1	n	n	n	3.5	n	n
COc1cccc(NC(=O)N(Cc2cc3cc(C)cc(C)c3[nH]c2=O)CC2COCCO2)c1 (stereo not drawn)	n	n	n	n	n	n
SMILES	DPM-DC inhibit	PMK inhibit	MK inhibit	Autofluor 339	Abs 340nm	NADH enzymes
CCOc1ccc(-c2nc(C#N)c(N3CCN(Cc4ccccc4)CC3)o2)cc1	n	n	n	n	n	n
COCC(C)n1c(COc2ccccc2F)nnc1SCc1c(C)noc1C (stereo not drawn)	n	29.0	n	n	n	n
COc1ccc2nc(NC(=O)c3ccc(-n4nc(C)cc4C)cc3)sc2c1	x	n	n	5.11	n	n
Cc1ccc(OCC(=O)NCc2ccco2)cc1C	n	n	n	n	n	n
CCn1c(=O)c2cc(C(=O)N3CCOCC3)sc2c2ccccc21	x	n	n	2.1	n	n
Cn1cnnc1Sc1nc2c(c(=O)n(C)c(=O)n2C)n1Cc1ccccc1Cl	n	n	n	n	n	n
Cc1ccc(CNc2oc(-c3ccco3)nc2C#N)cc1	x	n	n	2.1	n	n
COCc1cc(=O)n2[nH]c(-c3ccccc3)cc2n1	x	n	n	2.1	n	n
COc1cc(CNc2ccc3[nH]c(=O)[nH]c3c2)ccc1OCC(=O)NC(C)(C)C	x	n	n	4.9	n	n
COc1ccccc1-c1cc(C(=O)Nc2ccccc2SC)no1	n	n	n	2.8	n	n
CCn1nc(C(=O)N2CCN(Cc3ccc4c(c3)OCO4)CC2)c2ccccc2c1=O	n	n	n	n	n	n
